In PubChem BioAssay (NCI) one finds growth inhibition data, which are given here for nine compounds.

Molecules are shown by their SMILES. About 79,000 compounds went through this panel and 15% of them were active in at least one assay; those are over-represented in the sample as a whole. Unmarked numbers belong to inactive results. Active and inactive are the calls of the source. No stated cut-off is given here; in the data, active means growth inhibition above about 70%; inactive means the rest.

Assay [1] is described as follows: NCI Yeast Anticancer Drug Screen. Data for the rad50 strain (AID 155).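 Further: 0% = growth of vehicle-only cultures of the same strain.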 The following applies: S. cerevisiae rad50 strain growth inhibition, active compounds read high. A digest of the protocol:
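Growth of the mutant yeast was measured after compound exposure and referenced to vehicle-treated cultures.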

A short description of assay [2]: NCI Yeast Anticancer Drug Screen. Data for the mec2-1 strain (AID 157). Particulars: S. cerevisiae mec2-1 strain, active compounds read high. A digest of the protocol:
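Test agents were screened against the mec2-1 yeast strain, with defined DNA repair or cell cycle alteration. Growth was scored as inhibition against vehicle-only controls.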

Assay [3] in a line: NCI Yeast Anticancer Drug Screen. Data for the sgs1 mgt1 strain (AID 161).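 Further: 0% = growth of cultures given vehicle only.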 Particulars: S. cerevisiae sgs1 mgt1 strain, active compounds read high. A digest of the protocol:
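Read-out: growth inhibition vs vehicle controls. Cells: mutant yeast strain deficient in DNA damage repair.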

Assay [4] in a line: NCI Yeast Anticancer Drug Screen. Data for the cln2 rad14 strain (AID 165).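 Further: 0% = growth equal to vehicle treated cultures.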 The following applies: S. cerevisiae cln2 rad14 strain, active compounds read high. A digest of the protocol: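 Growth of compound-exposed yeast (cln2 rad14 genotype) measured and expressed as inhibition relative to vehicle.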
Assay [5] can be described thus: NCI Yeast Anticancer Drug Screen. Data for the bub3 strain (AID 167). The following applies: S. cerevisiae bub3 mutant strain, active compounds read high. A digest of the protocol:
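Whole-cell yeast assay. The mutant strain was incubated with compounds, and growth inhibition was determined by comparison with vehicle-treated cells.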

The nature of assay [6]: NCI Yeast Anticancer Drug Screen. Data for the mlh1 rad18 strain (AID 175). The following applies: S. cerevisiae mlh1 rad18 strain growth inhibition, active compounds read high. A digest of the protocol:
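In this whole-cell yeast screen, a strain with altered DNA damage repair is challenged with compound, and its growth is measured against matched vehicle-treated controls.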

[7] abbreviates: at 5.0 µM (retest, dose inferred, filed as 0.5).
[8] abbreviates: at 50.0 µM (retest, dose inferred, filed as 5.0).

Regarding `Cc1c2cnccc2c(C)c2c1sc1ccccc12`, the growth inhibition was 92% (active) in assay [1] (setting [7]); 88% (active) in assay [1] (setting [8]); 96.5% (active) in assay [1] (at 50.0 µM); 80% (active) in assay [2] (setting [7]); 96% (active) in assay [2] (setting [8]); 73.5% (active) in assay [2] (at 50.0 µM). Moreover, the growth inhibition in assay [3] (setting [7]) is 87% (active); in assay [3] (setting [8]), 96% (active); in assay [3] (at 50.0 µM), 90.2% (active); in assay [4] (setting [7]) it was 65%; in assay [4] (setting [8]), 91% (active); in assay [4] (at 50.0 µM), 75.5% (active). Besides, the growth inhibition in assay [5] (setting [7]) was 56%; in assay [5] (setting [8]), 93% (active); in assay [5] (at 50.0 µM) it was 81.3% (active); in assay [6] (setting [7]), 96% (active); in assay [6] (setting [8]) it was 92% (active); in assay [6] (at 50.0 µM), 97.7% (active).

In the case of `Cc1ccc(S(=O)(=O)c2cc(O)c(O)c3ccc(Br)cc23)cc1`, the growth inhibition in assay [1] (setting [7]) is 13%; in assay [1] (setting [8]) it was 97% (active); in assay [1] (at 50.0 µM) it was 79.5% (active); in assay [2] (setting [7]) it was 9%; in assay [2] (setting [8]), 98% (active); in assay [2] (at 50.0 µM), 98.5% (active). Moreover, the growth inhibition in assay [3] (setting [7]) is 16%; in assay [3] (setting [8]), 98% (active); in assay [3] (at 50.0 µM) it was 92.9% (active); in assay [4] (setting [7]) it was -1%; in assay [4] (setting [8]) it was 97% (active); in assay [4] (at 50.0 µM), 95.4% (active). Also, the growth inhibition in assay [5] (setting [7]) is -4%; in assay [5] (setting [8]), 97% (active); in assay [5] (at 50.0 µM) it was 83.8% (active); in assay [6] (setting [7]), 9%; in assay [6] (setting [8]) it was 97% (active); in assay [6] (at 50.0 µM), 97.9% (active).

In the case of `COc1ccc2sc3c(C)ccc(NCC4CCCN5CCCCC45)c3c(=O)c2c1` (configuration not stated), the growth inhibition is 42% in assay [1] (setting [7]); 81% (active) in assay [1] (setting [8]); 97.2% (active) in assay [1] (at 50.0 µM); 12% in assay [2] (setting [7]); 88% (active) in assay [2] (setting [8]); 99.6% (active) in assay [2] (at 50.0 µM). The growth inhibition in assay [3] (setting [7]) is 32%; in assay [3] (setting [8]), 76% (active); in assay [3] (at 50.0 µM) it was 99.3% (active); in assay [4] (setting [7]) it was 16%; in assay [4] (setting [8]) it was 85% (active); in assay [4] (at 50.0 µM), 99.2% (active). In addition, the growth inhibition in assay [5] (setting [7]) was 21%; in assay [5] (setting [8]), 92% (active); in assay [5] (at 50.0 µM), 99.5% (active); in assay [6] (setting [7]), 27%; in assay [6] (setting [8]), 81% (active); in assay [6] (at 50.0 µM), 99.4% (active).

As for `c1cnc2c(Oc3nc(Oc4cccc5cccnc45)nc(Oc4cccc5cccnc45)n3)cccc2c1`, the growth inhibition in assay [1] (setting [7]) was 1%; in assay [1] (setting [8]), 91% (active); in assay [1] (at 50.0 µM), 94% (active); in assay [2] (setting [7]), 30%; in assay [2] (setting [8]), 90% (active); in assay [2] (at 50.0 µM), 89.9% (active). Further, the growth inhibition in assay [3] (setting [7]) was 18%; in assay [3] (setting [8]), 76% (active); in assay [3] (at 50.0 µM), 94.1% (active); in assay [4] (setting [7]), 5%; in assay [4] (setting [8]), 54%; in assay [4] (at 50.0 µM), 84.2% (active). Besides, the growth inhibition is -2% in assay [5] (setting [7]); 92% (active) in assay [5] (setting [8]); 94% (active) in assay [5] (at 50.0 µM); 30% in assay [6] (setting [7]); 94% (active) in assay [6] (setting [8]); 91.2% (active) in assay [6] (at 50.0 µM).

With `COc1ccc(CN2CCCN(Cc3ccc(OC)cc3OC)C2c2cc(Cl)ccc2O)c(OC)c1`, the growth inhibition in assay [1] (setting [7]) is 7%; in assay [1] (setting [8]), 87% (active); in assay [1] (at 50.0 µM), 40.6%; in assay [2] (setting [7]), 19%; in assay [2] (setting [8]), 98% (active); in assay [2] (at 50.0 µM) it was 51.4%. Also, the growth inhibition in assay [3] (setting [7]) is 2%; in assay [3] (setting [8]), 88% (active); in assay [3] (at 50.0 µM) it was 32.8%; in assay [4] (setting [7]), 0%; in assay [4] (setting [8]), 50%; in assay [4] (at 50.0 µM) it was 15.7%. Further, the growth inhibition is -1% in assay [5] (setting [7]); 91% (active) in assay [5] (setting [8]); 5.1% in assay [5] (at 50.0 µM); 17% in assay [6] (setting [7]); 97% (active) in assay [6] (setting [8]); 42% in assay [6] (at 50.0 µM).

With `O=C(O)c1cc2ccc3cccc4ccc(c1)c2c34`, the growth inhibition in assay [1] (setting [7]) was 4%; in assay [1] (setting [8]), 93% (active); in assay [1] (at 50.0 µM), 80.3% (active); in assay [2] (setting [7]), 1%; in assay [2] (setting [8]) it was 89% (active); in assay [2] (at 50.0 µM), 70.7% (active). The growth inhibition in assay [3] (setting [7]) is 3%; in assay [3] (setting [8]), 94% (active); in assay [3] (at 50.0 µM), 87.3% (active); in assay [4] (setting [7]), -4%; in assay [4] (setting [8]), 92% (active); in assay [4] (at 50.0 µM) it was 77.8% (active). Also, the growth inhibition was -3% in assay [5] (setting [7]); 90% (active) in assay [5] (setting [8]); 88.4% (active) in assay [5] (at 50.0 µM); 9% in assay [6] (setting [7]); 94% (active) in assay [6] (setting [8]); 86% (active) in assay [6] (at 50.0 µM).

`C1=Nc2ccccc2C=Nc2ccccc2C=Nc2ccccc2C=Nc2ccccc21.[Cl-].[Pt+2]`: the growth inhibition is 55% in assay [1] (setting [7]); 93% (active) in assay [1] (setting [8]); 85% (active) in assay [1] (at 50.0 µM); 80% (active) in assay [2] (setting [7]); 97% (active) in assay [2] (setting [8]); 82.2% (active) in assay [2] (at 50.0 µM). Besides, the growth inhibition is 36% in assay [3] (setting [7]); 89% (active) in assay [3] (setting [8]); 76.8% (active) in assay [3] (at 50.0 µM); 25% in assay [4] (setting [7]); 69% in assay [4] (setting [8]); 60% in assay [4] (at 50.0 µM). Further, the growth inhibition is 75% (active) in assay [5] (setting [7]); 87% (active) in assay [5] (setting [8]); 74.7% (active) in assay [5] (at 50.0 µM); 63% in assay [6] (setting [7]); 97% (active) in assay [6] (setting [8]); 81.4% (active) in assay [6] (at 50.0 µM).

In the case of `CC(Br)Cc1ccc2c(c1)OCO2` (configuration not stated), the growth inhibition was 3% in assay [1] (setting [7]); 0% in assay [1] (setting [8]); 1.15% in assay [1] (at 50.0 µM); 2% in assay [2] (setting [7]); -2% in assay [2] (setting [8]); 44.5% in assay [2] (at 50.0 µM). The growth inhibition in assay [3] (setting [7]) was 3%; in assay [3] (setting [8]), -3%; in assay [3] (at 50.0 µM), 19.8%; in assay [4] (setting [7]), 3%; in assay [4] (setting [8]), -1%; in assay [4] (at 50.0 µM), -3.8%. Also, the growth inhibition is -10% in assay [5] (setting [7]); -14% in assay [5] (setting [8]); -28.5% in assay [5] (at 50.0 µM); -4% in assay [6] (setting [7]); 1% in assay [6] (setting [8]); -12.4% in assay [6] (at 50.0 µM).

Regarding `CSCCC(NC(=O)C(CCSC)NS(=O)(=O)Cc1ccccc1)C(=O)O` (configuration not stated), the growth inhibition was -6% in assay [1] (setting [7]); -4% in assay [1] (setting [8]); 98.9% (active) in assay [1] (at 50.0 µM); -4% in assay [2] (setting [7]); -3% in assay [2] (setting [8]); 99.6% (active) in assay [2] (at 50.0 µM). Moreover, the growth inhibition in assay [3] (setting [7]) was -6%; in assay [3] (setting [8]) it was -6%; in assay [3] (at 50.0 µM) it was 48.5%; in assay [4] (setting [7]) it was -2%; in assay [4] (setting [8]), -12%; in assay [4] (at 50.0 µM), 98.7% (active). Also, the growth inhibition was -4% in assay [5] (setting [7]); -3% in assay [5] (setting [8]); 99.2% (active) in assay [5] (at 50.0 µM); -4% in assay [6] (setting [7]); -5% in assay [6] (setting [8]); 99.2% (active) in assay [6] (at 50.0 µM).
